High-throughput results from PubChem BioAssay.
An excerpt weighted towards active compounds, which were near 18% of everything screened.
Six1-Eya2 blk = blocks human Six1 binding to Eya2; Q15475+O00167; AlphaScreen GST-Six1/His-Eya2 binding, biochemical; hits give low values; activity change, % (concentration not given with the values); 360,000 compounds, 0.56% hits; AID 651725; in the data active = activity change below about -65%; inconclusive = mostly about -30% to -63%
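Homogeneous AlphaScreen proximity assay pairing GST-Six1 with His-tagged Eya2 (added as 5X mix: 250 nM and 500 nM) in 50 mM Tris pH 8.0, 300 mM NaCl, 1 mM TCEP. Glutathione donor and nickel acceptor beads; 1 h, 37 °C, dark.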
DT40 TDP1 CPT = DT40-hTDP1 cell growth loss with CPT; chicken DT40 Tdp1-/-;hTDP1 cells + 20 nM CPT, ATP luminescence, 48 h; Potency, µM (top dose mostly 46.2 µM), without a hit: at the top dose activity change, negative = growth inhibition, actives largely listed as inhibitors; 420,000 compounds, 12% hits; note: potency is the fitted concentration of half-maximal effect; nearly all actives have a fitted effect of over 55% in size
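Chicken DT40 Tdp1-/- cells complemented with human TDP1, 400 cells/well, exposed to compounds plus 20 nM camptothecin for at least 48 h at 37 C; viability read as ATP content by CellTiter-Glo luminescence.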
CtBP-E1A inh = blocks the CtBP interaction with E1A. AlphaScreen GST-E1A/His-CtBP binding, 1536-well; hits give low values. activity change, % (test concentration not listed). 340,000 compounds, 0.49% hits. AID 651724; in the data active = activity change below about -65%; inconclusive = mostly about -30% to -63%
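Protein mix (5X: 125 nM each GST-E1A, His-CtBP) was incubated with pinned compound 2 h at 37 deg C in dark, in 50 mM Tris pH 8.0 buffer with 300 mM NaCl. Glutathione donor and nickel acceptor beads followed; AlphaScreen signal read after 1 h.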
TDP1 cell noCPT = qHTS for Inhibitors of human tyrosyl-DNA phosphodiesterase 1 (TDP1): qHTS in cells in absence of CPT | DT40 Tdp1-/- hTDP1 cells, no CPT, ATP luminescence, 48 h | Potency, µM (highest dose often 46.2 µM), without a hit: at the highest dose activity change, negative = growth inhibition, actives largely listed as inhibitors | 420,000 compounds, 15% hits; note: potency is the fitted concentration of half-maximal effect; nearly all actives have a fitted effect of over 55% in size
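No-CPT arm: Tdp1-/-;hTDP1 DT40 cells (400/well) plus compounds, incubated ≥48 hr at 37 °C. Readout CellTiter-Glo luminescence.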
TDP1 block = inhibitors of human tyrosyl-DNA phosphodiesterase TDP1; Q9NUW8; recombinant TDP1, AlphaScreen DNA substrate cleavage; Potency, µM (series often up to 130 µM), for inactives: at the top dose activity change, negative = inhibition, usual class: inhibitors; 350,000 compounds, 0.28% hits; note: potency is the fitted concentration of half-maximal effect; nearly all actives have a fitted effect of over 40% in size
Target sequence (Q9NUW8 whole entry, looked up): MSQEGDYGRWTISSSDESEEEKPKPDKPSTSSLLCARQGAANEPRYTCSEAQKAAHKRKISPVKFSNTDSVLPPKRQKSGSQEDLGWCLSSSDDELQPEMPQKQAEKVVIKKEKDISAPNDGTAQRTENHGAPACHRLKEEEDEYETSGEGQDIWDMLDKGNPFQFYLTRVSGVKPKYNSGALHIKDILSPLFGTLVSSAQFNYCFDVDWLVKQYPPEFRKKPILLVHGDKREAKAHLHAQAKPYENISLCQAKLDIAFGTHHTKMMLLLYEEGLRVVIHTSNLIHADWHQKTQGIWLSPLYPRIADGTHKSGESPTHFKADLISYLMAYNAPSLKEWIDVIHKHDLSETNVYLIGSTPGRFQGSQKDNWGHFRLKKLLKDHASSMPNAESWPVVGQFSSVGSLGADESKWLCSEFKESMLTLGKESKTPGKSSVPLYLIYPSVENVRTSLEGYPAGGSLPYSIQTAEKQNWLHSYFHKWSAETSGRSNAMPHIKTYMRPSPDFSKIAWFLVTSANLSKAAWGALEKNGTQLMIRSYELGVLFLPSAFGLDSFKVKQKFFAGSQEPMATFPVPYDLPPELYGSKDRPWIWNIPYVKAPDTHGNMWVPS
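Steps: enzyme plus compound, 15 min RT; add biotin/phosphotyrosine-FITC oligonucleotide (15 nM final), react 5 min; add donor/acceptor beads (10 ug/ml final), 10 min; read AlphaScreen. Tdp1 at 1 nM final.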
IL-1B inflam inh = blocks inflammasome-driven IL-1 beta release. 360,000 compounds, 4.7% hits. THP-1 LPS/ATP IL-1B secretion, AlphaLISA, 16 h; hits give low values. activity change, % at 57.5 µM. AID 743279; in the data active = activity change below about -50%; inconclusive = mostly about -30% to -49%
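Secreted IL-1B measured by AlphaLISA bead assay after 16 h compound exposure of THP-1 cells; compounds (final up to 57.5 uM) added 1 h before LPS (250 ng/mL) and ATP (1.25 mM) stimulation; lower signal means less secretion.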
Active calls of the source: *. Unless noted, calls come from the whole dose curve; as a rule, active = well fitted curve in the direction sought with a large enough effect; inconclusive = small, poorly fitted or top-dose-only effect, or another doubt; inactive = no such curve, though single readings can be large; an effect the other way counts as inactive or inconclusive. % is set by controls: 0 for no effect and ±100 for the full control effect.

How did O=C(CN1C(=O)N/C(=C\c2cccn2-c2cccc(C(=O)O)c2)C1=O)Nc1ccccc1F do in these assays?
TDP1 block: -7%

What do the screens show for `O=S(=O)(CCN1CCCC1)NCCNS(=O)(=O)c1ccc(F)cc1Br`?
Six1-Eya2 blk: 5; DT40 TDP1 CPT: -11%; CtBP-E1A inh: -3; TDP1 cell noCPT: -15%; IL-1B inflam inh: 22

What do the screens show for `Cc1ccccc1N1CCN(C2CCCN(C(=O)CCc3c(C)noc3C)C2)CC1` (stereo not drawn)?
Six1-Eya2 blk: 5; DT40 TDP1 CPT: inconclusive; CtBP-E1A inh: -4; TDP1 cell noCPT: 23µM*; TDP1 block: 1%; IL-1B inflam inh: -3

What do the screens show for `COc1ccc(C2=C(C)C(N3CCC(C(=O)Nc4cc(C)ccc4C)CC3)=NS2(=O)=O)cc1`?
DT40 TDP1 CPT: -3%; TDP1 cell noCPT: -20%; TDP1 block: -2%

What do the screens show for `CCC(CO)NC(=O)c1cccc(S(=O)(=O)N2c3ccccc3CC2C)c1` (stereo not drawn)?
Six1-Eya2 blk: 12; DT40 TDP1 CPT: -8%; CtBP-E1A inh: 3; TDP1 cell noCPT: inconclusive; TDP1 block: 3%; IL-1B inflam inh: 14

How did Cc1cc(-c2ccccc2)cc(=O)[nH]1 do in these assays?
Six1-Eya2 blk: 0; DT40 TDP1 CPT: -1%; CtBP-E1A inh: 4; TDP1 cell noCPT: -3%; IL-1B inflam inh: -3

What do the screens show for `COc1ccc(OCCN2CCC(C(=O)NC(c3ccc(F)cc3)c3ccc4ccccc4n3)CC2)cc1` (stereo not drawn)?
Six1-Eya2 blk: inconclusive; DT40 TDP1 CPT: 29µM*; CtBP-E1A inh: -29; TDP1 cell noCPT: 18µM*; IL-1B inflam inh: -50*

What do the screens show for `O=C(CCO)c1ccc(O)cc1`?
Six1-Eya2 blk: inconclusive; DT40 TDP1 CPT: 3%; CtBP-E1A inh: -2; TDP1 cell noCPT: 0%; TDP1 block: inconclusive; IL-1B inflam inh: 3

Results for CCOc1ccc(-c2cnc(NCc3ccc(C(F)(F)F)cc3)n2C)cc1 ?
DT40 TDP1 CPT: 5.2µM*; TDP1 cell noCPT: 5.8µM*; TDP1 block: 8%

Results for Cc1cc(C)nc(OC(C(=O)O)C(OCCC(C)C)(c2ccccc2)c2ccccc2)n1 (stereo not drawn) ?
Six1-Eya2 blk: 0; DT40 TDP1 CPT: -27%; TDP1 cell noCPT: inconclusive; TDP1 block: 3%; IL-1B inflam inh: 17

What do the screens show for `Cc1cn(S(=O)(=O)c2ccc(Br)c3ccccc23)cn1`?
TDP1 block: 4%

What do the screens show for `CC(=O)c1ccc(OCc2cc(C(=O)N3CCC[C@H]3CO)no2)cc1`?
Six1-Eya2 blk: 2; DT40 TDP1 CPT: -24%; CtBP-E1A inh: -11; TDP1 cell noCPT: 0%; TDP1 block: 12%; IL-1B inflam inh: 0

Results for Cc1ccc(-n2nc3c(=O)n(CCCC(=O)NCCN4CCN(C)CC4)nc(C)c3c2C)cc1 ?
Six1-Eya2 blk: -1; DT40 TDP1 CPT: 3%; CtBP-E1A inh: -3; TDP1 cell noCPT: 26%; TDP1 block: 1%; IL-1B inflam inh: inconclusive

How did COc1ccc(N(C(=O)CNC(=O)c2ccco2)C(C(=O)NC2CCCCC2)c2ccncc2)cc1 (stereo not drawn) do in these assays?
Six1-Eya2 blk: -4; DT40 TDP1 CPT: 0%; CtBP-E1A inh: 5; TDP1 cell noCPT: -10%; TDP1 block: 17%; IL-1B inflam inh: -4

What do the screens show for `COc1ccc(C(=O)C[n+]2cn(C(F)F)c3ccccc32)c(F)c1`?
Six1-Eya2 blk: -12; DT40 TDP1 CPT: inconclusive; CtBP-E1A inh: -9; TDP1 cell noCPT: 21µM*; TDP1 block: 9%; IL-1B inflam inh: inconclusive

What do the screens show for `Cc1ccccc1-c1nc(CS(=O)(=O)CC(=O)NCc2cccc(Cl)c2)c(C)o1`?
DT40 TDP1 CPT: 16µM*; TDP1 cell noCPT: inconclusive; TDP1 block: -2%

What do the screens show for `COC(=O)N1C(=O)[C@@](c2ccccc2)(C(C)C)N1C(=O)OC`?
Six1-Eya2 blk: 1; DT40 TDP1 CPT: 16µM*; CtBP-E1A inh: 2; TDP1 cell noCPT: inconclusive; IL-1B inflam inh: inconclusive

How did O=C(NC(=S)Nc1ccccc1N1CCOCC1)c1ccc(-c2cccc(Cl)c2)o1 do in these assays?
Six1-Eya2 blk: 1; DT40 TDP1 CPT: inconclusive; CtBP-E1A inh: -4; TDP1 cell noCPT: inconclusive; TDP1 block: 4%; IL-1B inflam inh: 4

How did Cc1cc([N+](=O)[O-])cc(/C=N/n2c(C)nc3ccccc3c2=O)c1O do in these assays?
Six1-Eya2 blk: inconclusive; DT40 TDP1 CPT: inconclusive; CtBP-E1A inh: -86*; TDP1 cell noCPT: inconclusive; TDP1 block: 10%; IL-1B inflam inh: 116

Results for COc1ccc(-c2csc(C(C)(O)c3cccc(F)c3)n2)cn1 (stereo not drawn) ?
Six1-Eya2 blk: 0; DT40 TDP1 CPT: 23µM*; CtBP-E1A inh: 7; TDP1 cell noCPT: 23µM*; IL-1B inflam inh: 13

What do the screens show for `Cc1ccccc1NC(=O)CN1CCC(C(=O)c2ccc3c(c2)OCCO3)CC1`?
Six1-Eya2 blk: -4; DT40 TDP1 CPT: inconclusive; CtBP-E1A inh: 1; TDP1 cell noCPT: 18µM*; IL-1B inflam inh: 14

How did COc1cccc(/C=C/C(=O)Nc2ccc3[nH]c(=O)[nH]c3c2)c1 do in these assays?
Six1-Eya2 blk: -11; DT40 TDP1 CPT: -16%; TDP1 cell noCPT: -2%; TDP1 block: 2%; IL-1B inflam inh: 114

What do the screens show for `Cc1cc(C)c2nc(NNC(=O)c3cc(-c4cccs4)nc4ccccc34)sc2c1`?
Six1-Eya2 blk: -9; DT40 TDP1 CPT: 4.6µM*; CtBP-E1A inh: 0; TDP1 cell noCPT: 5.2µM*; TDP1 block: 8%; IL-1B inflam inh: 115

What do the screens show for `COc1cc(Nc2ccn3nc(-c4ccccc4Cl)cc3n2)cc(OC)c1OC`?
Six1-Eya2 blk: -8; DT40 TDP1 CPT: inconclusive; CtBP-E1A inh: -22; TDP1 cell noCPT: 21µM*; IL-1B inflam inh: 0

Results for CC1CCCCN1C(=O)CSc1nc(C2CC2)nc2c1cnn2-c1ccccc1 (stereo not drawn) ?
Six1-Eya2 blk: 8; DT40 TDP1 CPT: inconclusive; CtBP-E1A inh: -2; TDP1 cell noCPT: inconclusive; TDP1 block: 9%; IL-1B inflam inh: -91*

Results for c1ccc(-c2cc(-c3ccncc3)nc3ccc4ccccc4c23)cc1 ?
Six1-Eya2 blk: 1; DT40 TDP1 CPT: inconclusive; CtBP-E1A inh: 0; TDP1 cell noCPT: inconclusive; TDP1 block: 3%; IL-1B inflam inh: -25

What do the screens show for `COc1cc(C(=O)NNC(=S)NC(=O)c2ccc(Cl)cc2)cc(OC)c1OC`?
Six1-Eya2 blk: -10; DT40 TDP1 CPT: inconclusive; CtBP-E1A inh: -7; TDP1 cell noCPT: 23µM*; TDP1 block: 3%; IL-1B inflam inh: 21

What do the screens show for `N#C/C(=C\c1ccc(OCc2ccc(F)cc2)cc1)C(=O)Nc1cccc(C(=O)O)c1`?
Six1-Eya2 blk: 1; DT40 TDP1 CPT: 3%; CtBP-E1A inh: 2; TDP1 cell noCPT: 3%; TDP1 block: 45µM*; IL-1B inflam inh: -3

Results for CCOC(=O)N1CCN(C(=O)c2cn(CC)c3ccc(S(=O)(=O)N(C)C4CCCCC4)cc3c2=O)CC1 ?
Six1-Eya2 blk: -3; DT40 TDP1 CPT: -6%; TDP1 cell noCPT: -11%; TDP1 block: 1%; IL-1B inflam inh: -8
